In the library only some 6.5% were active in any assay of this set; here they are far more common.
MARV entry inh = qHTS for inhibitors of binding or entry into cells for Marburg Virus; Potency, µM (doses to about 37.8 µM), inactives show at the highest dose activity change, negative = inhibition, usual class: inhibitors; AID 540276, 2011; Marburg virus pseudotyped entry inhibition, cell reporter; 300,000 compounds, 1.8% hits; calls by dose curve; tested in HEK293 cells; further: potency means the concentration at half of the fitted maximal effect
FMDV inh = High Throughput Screening for Foot and Mouth Disease Virus Antivirals; Potency, µM (titrated, usually from 57.9 µM), for inactives: at the top dose activity change, negative = inhibition, actives largely listed as inhibitors; 410,000 compounds, 1.2% hits; FMDV antiviral cell-based qHTS; AID 1159524, 2015; calls by dose curve; tested in HEK293T cells; further: read-out not given here; potency means the concentration at half of the fitted maximal effect; nearly all actives have a fitted effect of over 45% in size
HCMV inh = qHTS Assay for inhibitors of the human cytomegalovirus (HCMV) | AID 1259415, 2018 | 410,000 compounds, 4.5% hits | activity change, negative = inhibition, % at 57.5 µM | HFF cells, HCMV-luciferase reporter, 72 h; active compounds read low; in the data active means activity change below about -60%; inconclusive means no clear call, values can overlap the other calls; inactive means above about -39%
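Human foreskin fibroblasts infected with luciferase-reporter HCMV at MOI 1 PFU/cell, compounds at two doses. Luciferase measured 72 h post infection; normalized to buffer-only basal and Salinomycin (10uM) controls.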
LASV entry inh = qHTS for Inhibitors of binding or entry into cells for Lassa Virus. Lassa virus pseudotype entry inhibition, cell reporter. Potency, µM (titrated, usually from 37.9 µM), inactives show at the highest dose activity change, negative = inhibition, actives largely listed as inhibitors. 300,000 compounds, 1.2% hits. AID 540256, 2011; calls by dose curve; tested in HEK293 cells; further: potency means the concentration at half of the fitted maximal effect; nearly all actives have a fitted effect of over 50% in size
VACV Venus inh = qHTS for Stage-Specific Inhibitors of Vaccinia Orthopoxvirus: Venus Reporter Primary qHTS. Potency, µM (highest dose often 36.5 µM), inactives show at the highest dose activity change, negative = inhibition, usual class: inhibitors. Vaccinia virus Venus reporter expression, fluorescence. 330,000 compounds, 0.46% hits; calls by dose curve; tested in A549 cells; further: potency means the concentration at half of the fitted maximal effect; nearly all actives have a fitted effect of over 30% in size
VACV mCherry inh = qHTS for Stage-Specific Inhibitors of Vaccinia Orthopoxvirus: mCherry Reporter Primary qHTS; Vaccinia virus mCherry reporter infection, fluorescence; Potency, µM (titrated, usually from 36.5 µM), without a hit: at the highest dose activity change, negative = inhibition, hits mostly inhibitors; 310,000 compounds, 0.63% hits; AID 720579, 2013; calls by dose curve; tested in A549 cells; further: potency means the concentration at half of the fitted maximal effect; nearly all actives have a fitted effect of over 35% in size
* hit, by the source's call; ? = inconclusive; . = not tested or not shown; [ ] = remark or other dose. On the % scale 0 is the no-effect control and ±100 the full control effect.

SMILES	MARV entry inh	FMDV inh	HCMV inh	LASV entry inh	VACV Venus inh	VACV mCherry inh
COc1ccc(Cl)cc1NC(=O)Cn1c(=O)n(Cc2ccc(F)cc2)c(=O)c2cccnc21	2%[46.1 µM]	-6%	2	.	-11%	-7%
CCOc1ccc2nc(NC(=O)c3ccc(OCC4CCCO4)cc3)sc2c1 (centres undefined)	-30%[46.1 µM]	18µM*	?	-14%	-11%	-5%
CCN(CC)CCSc1nnc2c3ccccc3n(CCc3ccccc3)c2n1	.	-21%	-79*	.	?	?
Cc1ccc2nc(NC(=O)c3ccc(OCC4CCCO4)cc3)sc2c1 (centres undefined)	?	?	-84*	?	-11%	-17%
CCCCCCOC(=O)C1(O)CC2OC1(C)n1c3ccccc3c3c4c(c5c6ccccc6n2c5c31)C(=O)NC4 (centres undefined)	.	3%[4.63 µM]	.	.	-7%[3.33 µM]	-13%[3.33 µM]
COc1ccc(N2C(N)=NC(N)=NC2(C)C)cc1	?	-19%	?	?	11µM*	?
Clc1cccc(-n2ncc3c(N4CCCCCC4)ncnc32)c1	.	-17%	?	?	6%	3%
COc1cccc(-c2nnc(SCC3CNC(=O)O3)n2-c2ccc(Cl)cc2)c1 (centres undefined)	15%	-29%	-101*	-4%	-15%	-14%
CN=c1sc2ccccc2n1C[C@@H](O)COCc1ccco1	0%[46.1 µM]	.	.	.	.	.
COC(=O)[C@@H]1[C@@H](C)N(CCc2cc(OC)c(OC)c(OC)c2)C(=O)N[C@H]1c1ccccc1	-31%[14.2 µM]	.	.	.	.	.
COc1ccc(-n2c(=O)c3ccccc3c3ccccc3c2=O)cc1	20%	?	28	6%	-24%	-13%
CN(C)CC(C)(C)CNC(=S)Nc1ccc(S(=O)(=O)N2CCOCC2)cc1	-13%	-8%	-76*	-2%	1%	-10%
Cc1ccc(C)c(NC(=O)CCC(=O)N/N=C/c2cccnc2)c1	.	-10%	-31	.	.	.
COc1ccc(N2CCN(C(=O)C3CCC(Cn4c(=S)[nH]c5ccccc5c4=O)CC3)CC2)cc1 (centres undefined)	10µM*	-8%	-81*	-21%	.	.
O=C(O)c1ccc(-n2c(=O)c3ccccc3c3ccccc3c2=O)cc1	-4%[46.1 µM]	35µM*	-26	4%[46.1 µM]	-14%	-1%
